Most compounds without a hit are left out; they make up all but 17% or so of the library.
DT40 TDP1 no CPT: qHTS for Inhibitors of human tyrosyl-DNA phosphodiesterase 1 (TDP1): qHTS in cells in absence of CPT; Potency, µM (titrated, usually from 46.2 µM), without a hit: top-dose activity change, negative = growth inhibition, hits mostly inhibitors; DT40 Tdp1-/- hTDP1 cells, no CPT, ATP luminescence, 48 h; AID 686978, 2013; actives 15% (n = 420,000); note: % is set by controls: 0 for no effect and ±100 for the full control effect; nearly all actives have a fitted effect of over 55% in size
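Camptothecin absent (DMSO only). Human TDP1-complemented DT40 knockout cells, 400 cells/well, 37 °C for minimum 48 hr; ATP measured via CellTiter-Glo, 30 min dark incubation, luminescence.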
DT40 TDP1 CPT: growth inhibition of DT40 Tdp1-/-;hTDP1 cells with camptothecin (screen for TDP1 inhibitors); Potency, µM (series often up to 46.2 µM), inactives show at the top dose activity change, negative = growth inhibition, actives largely listed as inhibitors; chicken DT40 Tdp1-/-;hTDP1 cells + 20 nM CPT, ATP luminescence, 48 h; AID 686979; actives 12% (n = 420,000); note: % is set by controls: 0 for no effect and ±100 for the full control effect; nearly all actives have a fitted effect of over 55% in size
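Chicken DT40 Tdp1-/- cells complemented with human TDP1, 400 cells/well, exposed to compounds plus 20 nM camptothecin for at least 48 h at 37 C; viability read as ATP content by CellTiter-Glo luminescence.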
TDP1 inh: inhibitors of human tyrosyl-DNA phosphodiesterase TDP1. actives 0.28% (n = 350,000). Q9NUW8. Potency, µM (top dose mostly 130 µM), without a hit: at the highest dose activity change, negative = inhibition, actives largely listed as inhibitors. recombinant TDP1, AlphaScreen DNA substrate cleavage; note: % is set by controls: 0 for no effect and ±100 for the full control effect; nearly all actives have a fitted effect of over 40% in size
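Steps: enzyme plus compound, 15 min RT; add biotin/phosphotyrosine-FITC oligonucleotide (15 nM final), react 5 min; add donor/acceptor beads (10 ug/ml final), 10 min; read AlphaScreen. Tdp1 at 1 nM final.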
ClpP mod: qHTS Assay for Activators of ClpP; actives 1.9% (n = 340,000); purified B. subtilis ClpP, FRET peptide cleavage, 20 min; Potency, µM (titrated, usually from 57.5 µM), without a hit: at the top dose activity change, negative = active; active = well fitted falling curve with a large enough effect; inconclusive = small, poorly fitted or top-dose-only effect; inactive = no such curve, though single readings can be large or run the other way; note: the source files actives as falling curves though it sought activators and does not explain the sign; nearly all actives have a fitted effect of over 65% in size
Target sequence (P80244 whole entry, looked up): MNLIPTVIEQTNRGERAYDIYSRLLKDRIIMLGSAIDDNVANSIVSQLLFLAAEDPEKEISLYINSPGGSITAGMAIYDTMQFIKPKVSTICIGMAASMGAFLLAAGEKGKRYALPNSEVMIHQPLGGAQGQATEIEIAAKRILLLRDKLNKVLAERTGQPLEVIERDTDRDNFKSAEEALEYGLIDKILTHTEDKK
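Purified B. subtilis ClpP, 10 microg/mL final in Tris/HCl pH8 with KCl, BSA, glycerol and Tween-20, cleaved an Abz/nitrotyrosine-quenched decapeptide. Fluorescence (ex 320, em 430) was read at 0 and 20 min at room temperature. Delta was normalized to 5.8 microM ADEP and DMSO/no-enzyme controls.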
* = called active by the depositor; ? = inconclusive; / = no result given; [ ] = another dose, or the depositor's remark. Unless noted, calls come from the whole dose curve; as a rule, active = well fitted curve in the direction sought with a large enough effect; inconclusive = small, poorly fitted or top-dose-only effect, or another doubt; inactive = no such curve, though single readings can be large; an effect the other way counts as inactive or inconclusive. Potency is the fitted concentration of half-maximal effect.

SMILES	DT40 TDP1 no CPT	DT40 TDP1 CPT	TDP1 inh	ClpP mod
COc1ccc(NC(=O)CN2CCCCCC2)cc1OC	-4.4%	9.5%	1.9%	/
Cc1ccc(CNS(=O)(=O)NCc2cccs2)cc1	?	-19.9%	3.8%	-2.3%
CC(C)(C)CNC(=O)c1cccc2c1C(=O)c1ccc(-c3cc4ccccc4o3)cc1S2(=O)=O	?	16.4µM*	0.8%	18.6%
Cc1ccc(O)c(C=Nc2cc(C)ccc2O)c1	5.17µM*	5.8µM*	8.0%	-1.1%
Cc1ccc2nc3c(nc2c1C)C(O)=C3O	?	14.6µM*	/	/
O=C(NCc1ccccc1)c1onc(CSc2ccccn2)c1C(=O)NCc1ccccc1	-26.8%	?	1.2%	-1.6%
COc1cc(NC(=O)c2cc3cc4ccc(OC)c(Cl)c4nc3s2)cc(OC)c1	-21.0%	-26.8%	4.1%	-4.4%
Cc1ccc(C)c(OCCC(=O)OCC(=O)Nc2cccnc2Cl)c1	?	14.6µM*	/	-1.6%
Cc1ccc(C)c(N2CCN(C(=S)Nc3ccc4nc(N5CCN(C)CC5)cc(C)c4c3)CC2)c1	11.6µM*	16.4µM*	2.6%	3.2%
Cc1ccccc1NC(=O)c1ccc2nc(Cc3ccccc3)oc2c1	?	?	1.8%	16.3%
Brc1ccc(N/N=C(/N=Nc2nn[nH]n2)c2ccccc2)cc1	2.59µM*	2.91µM*	11.0%	1.9%
Cc1ccc(NC(=O)CSc2nc3ccccc3c(=O)n2CCC(=O)NC2CCCCC2)cc1C	-4.6%	-14.0%	6.4%	-0.2%
O=c1cc(-c2ccc(F)cc2F)[nH]c2ccc(F)cc12	/	/	-5.1%[234 µM]	/
CSc1ccc(/C=C2\C=C(C(O)c3ccc(SC)cc3)c3ccccc32)cc1 (stereo not drawn)	10µM*	10µM*	/	-0.3%
O=C(NCc1ccccc1C(F)(F)F)c1cccc2c1C(=O)c1ccc(N3CCCCC3)cc1S2(=O)=O	?	?	-3.3%	0.3%
CC1Cc2ccccc2N1C(=O)CN1CCC(n2nnc3cc(C(F)(F)F)ccc32)CC1 (stereo not drawn)	23.1µM*	?	-5.6%	-1.5%
O=C(Nc1cccc(-n2cnnn2)c1)c1ccc(OC(F)(F)F)cc1	1.0%	-18.7%	1.3%	-7.7%
COc1ccc(Cn2nnnc2C(c2ccccc2)N2CCN(c3ccccc3)CC2)cc1 (stereo not drawn)	?	?	/	-0.5%
CCOC(=O)N1CCC(NC(=O)CN2C(=O)CCSc3ccccc32)CC1	-7.2%	0.9%	1.0%	1.6%
CN1CCC2(CC1)N=C(c1ccc(F)cc1)C(=S)N2C(=O)c1ccc(C(C)(C)C)cc1	5.8µM*	7.31µM*	11.0%	?
COc1ccccc1Oc1ncnc2c1cnn2-c1ccccc1	?	11.1%	-3.5%	/
CCOc1cc(-c2nc3c(c(CC)nn3-c3ccccc3)c3cc(OC)c(OC)cc23)ccc1O	?	3.26µM*	5.7%[12.3 µM]	3.6%
CN(C)S(=O)(=O)c1cccc(NC(=S)N2CCc3ccccc32)c1	?	?	8.0%	-3.3%
COc1ccc(/C=N/NC(=O)c2ccc(N3CCCC3=O)cc2)cc1	-7.0%	10.0%	/	/
CCc1ccc(S(=O)(=O)c2nnn3c2nc(Nc2cccc(C)c2C)c2sccc23)cc1	20.6µM*	23.1µM*	0.0%	204.1%
COc1ccc(-c2csc(C(O)c3ccc(F)c(OC)c3)n2)cn1 (stereo not drawn)	23.1µM*	16.4µM*	/	-0.7%
CC(=O)c1ccc(NC(=O)c2cnc(N3CCCC3)nc2C)cc1	?	-17.6%	-1.2%	-9.0%

Screening results deposited in PubChem by National Center for Advancing Translational Sciences (NCATS).
